Measured values taken from PubChem BioAssay (NCI).
Compounds without any hit were thinned out: in the full panel of roughly 79,000, 15% have a hit. Active and inactive are the calls of the source. No stated cut-off is given here; in the data, active means growth inhibition above about 70%; inactive means the rest.

Legend:
[1] = NCI Yeast Anticancer Drug Screen. Data for the rad50 strain (AID 155);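 further: 0% = growth of vehicle-only cultures of the same strain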; details: S. cerevisiae rad50 strain growth inhibition; at 50.0 µM; stronger effect = higher value
How it was run: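 Cells are treated with compound, grown, and their growth is then scored against vehicle-only cultures of the same repair-deficient yeast strain.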

[2] = NCI Yeast Anticancer Drug Screen. Data for the mec2-1 strain (AID 157); details: S. cerevisiae mec2-1 strain, at 50.0 µM, stronger effect = higher value
How it was run: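 Test agents were screened against the mec2-1 yeast strain, with defined DNA repair or cell cycle alteration. Growth was scored as inhibition against vehicle-only controls.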

[3] = NCI Yeast Anticancer Drug Screen. Data for the sgs1 mgt1 strain (AID 161);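 further: 0% = growth of cultures given vehicle only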; details: S. cerevisiae sgs1 mgt1 strain, at 50.0 µM, stronger effect = higher value
How it was run: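 Read-out: growth inhibition vs vehicle controls. Cells: mutant yeast strain deficient in DNA damage repair.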

[4] = NCI Yeast Anticancer Drug Screen. Data for the cln2 rad14 strain (AID 165);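 further: 0% = growth equal to vehicle treated cultures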; details: S. cerevisiae cln2 rad14 strain, at 50.0 µM, stronger effect = higher value
How it was run: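 Growth of compound-exposed yeast (cln2 rad14 genotype) measured and expressed as inhibition relative to vehicle.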

[5] = NCI Yeast Anticancer Drug Screen. Data for the bub3 strain (AID 167); details: S. cerevisiae bub3 mutant strain, at 50.0 µM, stronger effect = higher value
How it was run: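 Part of a panel of yeast mutants defective in DNA damage repair or cell cycle regulation. Each strain is grown with compound, and inhibition is calculated relative to solvent-treated cultures.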

[6] = NCI Yeast Anticancer Drug Screen. Data for the mlh1 rad18 strain (AID 175); details: S. cerevisiae mlh1 rad18 strain growth inhibition; at 50.0 µM; stronger effect = higher value
How it was run: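 In this whole-cell yeast screen, a strain with altered DNA damage repair is challenged with compound, and its growth is measured against matched vehicle-treated controls.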

Measured: growth inhibition

CCOP(=O)(OCC)C(N)Cc1c[nH]c2ccccc12 (configuration not stated)
inactive: [1] 13.9% | [2] -5.85% | [3] -16.8% | [4] 16.4% | [5] 11.6% | [6] 4.9%

O=C(O)C(Oc1nc(=S)[nH]c(=S)[nH]1)(c1ccc(Cl)cc1)c1ccc(Cl)cc1
inactive: [1] -1.5% | [2] 6.55% | [3] -23.2% | [4] 0.55% | [5] -10.7% | [6] -8.8%

CC(C)CCN(CCc1ccccc1[N+](=O)[O-])CCC(C)C
inactive: [1] 12.1% | [2] -7.45% | [3] -8.7% | [4] -36.9% | [5] 44.1% | [6] 38.6%

Cn1nnc(C(N)=O)n1
inactive: [1] -9.65% | [2] -15.2% | [3] -15.8% | [4] -12.8% | [5] -4.2% | [6] -18.8%

C[C@]12CC[C@H]3[C@@H](CCC4=C(Br)C(=O)CC[C@@H]43)[C@@H]1CC[C@@H]2O
inactive: [1] 9.5% | [2] 2.3% | [3] 10.6% | [4] -19.6% | [5] 2.5% | [6] 19.1%

C=Cn1nnc(N)n1
inactive: [1] -4.9% | [2] -0.45% | [3] -16.7% | [4] 4.55% | [5] 17.1% | [6] 9.05%

CC(=O)O[C@@]12CO[C@@H]1CC(O)[C@@]1(C)C(=O)[C@H](O)C3=C(C)C(O)C[C@@](O)(C(OC(=O)c4ccccc4)C12)C3(C)C (some centres not stated)
inactive: [1] -12.8% | [2] -28.4% | [3] -12.3% | [4] -5.9% | [5] -29.4% | [6] -8.65%

CC(CO)[N+](=O)[O-] (configuration not stated)
inactive: [1] 0.75% | [2] 1.15% | [3] -5.05% | [4] -15.2% | [5] 1.5% | [6] 1%

COP(=O)(Oc1ccccc1)Oc1ccccc1
inactive: [1] 17.6% | [2] -17.5% | [3] 23.9% | [4] 13.1% | [5] 25.9% | [6] 18.5%

COc1cc2c(cc1OC)C(c1ccc(O)c(O)c1)CNC2 (configuration not stated)
inactive: [1] -27.8% | [2] -7.9% | [3] -31.1% | [4] -10.1% | [5] -21.1% | [6] -5.3%

COc1cc(-c2ccc(N)c(OC)c2)ccc1N
inactive: [1] 26.7% | [2] 7.9% | [3] 20.2% | [4] 5.8% | [5] -2.45% | [6] 30.1%

Cc1ccc(S(=O)(=O)N/N=C(\CCN2CCCC2)CC(c2ccccc2)c2c(O)c3ccccc3oc2=O)cc1 (configuration not stated)
inactive: [1] 14.6% | [2] 9.1% | [3] 20.8% | [4] 21.8% | [5] 9.95% | [6] 17.6%

CC1CCCCN1CCCN=C(N)N[N+](=O)[O-] (configuration not stated)
inactive: [1] 9.2% | [2] -3.35% | [4] 18.1% | [5] 18.1% | [6] -0.8%

COc1ccccc1OC (tested in a mixture with another compound)
inactive: [1] 22.5% | [2] 16.7% | [4] -17.4% | [5] 14.2% | [6] 16.2%

CCC(CC)C(=O)Cl
inactive: [1] -3.8% | [2] -4.6% | [4] -13.1% | [5] -1.35% | [6] -22.9%

O=C(COc1cccc(Cl)c1)NCc1ccccc1NC(=O)c1ccc(S(=O)(=O)F)cc1
active: [1] 95.2% | [2] 84.3% | [4] 89.9% | [5] 90.5% | [6] 95.8%

CC(C)=NNC1=NC(C)(C)P(=O)(N2CCCC2C(=O)O)S1 (configuration not stated)
inactive: [1] 0.8% | [2] -12.4% | [4] -2.3% | [5] 5.25% | [6] -9.2%

O=C(CC(=O)c1ccccc1)c1ccccc1.[Tl]
active: [1] 96.2% | [2] 91.5% | [3] 97.5% | [5] 88.7% | [6] 98.1%

CNC(=O)Oc1ccc(Br)cc1Br
inactive: [1] 29.4% | [2] -0.95% | [4] -3.55% | [5] 10.9% | [6] 2.35%

O=c1[nH]c(=O)c2[nH]c(N=Nc3ccc(N(CCCl)CCCl)cc3)nc2[nH]1
inactive: [1] 20.9% | [2] 6.1% | [4] 38.1% | [5] 10.7% | [6] 17.6%

O=C(CCC1C(=O)NC(=S)NC1=O)c1ccc2ccccc2c1
inactive: [1] 14.7% | [2] 17.8% | [4] 5.3% | [5] -7.95% | [6] -8.15%

CCC(=O)C(c1ccccc1)(c1ccccc1)C(C)CN(C)C (configuration not stated)
inactive: [1] -8.7% | [2] -9.2% | [4] -5.55% | [5] -4.9% | [6] -6.35%

O=C(CN1C(=O)C2CCCCC2C1=O)N1CC1 (configuration not stated)
inactive: [1] -7.8% | [2] 0.1% | [4] 5.85% | [5] -6.6% | [6] -9.3%

BrCCCBr
inactive: [1] 15.1% | [2] 5.8% | [4] 10.7% | [5] 12.4% | [6] 21.3%

CCC(O)C[As](=O)(O)c1ccccc1OC (configuration not stated)
inactive: [1] 5.75% | [2] 20.2% | [4] -1.6% | [5] 18.1% | [6] -1.65%

COc1cc2c(c(OC)c1OC)-c1ccc(SC)c(=O)cc1[C@@H](NC(C)=O)CC2
inactive: [1] -12.4% | [2] -16.9% | [3] -19.1% | [5] -27.4% | [6] -7.3%

O=C1C=CC(=O)N1c1ccccc1Cl (tested in a mixture with another compound)
inactive: [1] 20.2% | [2] 4.15% | [4] 4.2% | [5] 21.2% | [6] 6.7%

CC(C)=CCN=C(N)N
inactive: [1] -9.15% | [2] -51.1% | [4] -8% | [5] -37.1% | [6] -28.7%

c1ccc2c(c1)ccc1sc3c([n+]12)CCC3
inactive: [1] -0.9% | [2] -5.65% | [4] -14.5% | [5] 2.4% | [6] -5.3%

COc1cc2c(cc1OC)C13CCN4C=C5CCOC6CC(=O)N2C1C6C5CC43 (configuration not stated)
inactive: [1] -25.4% | [2] -8.7% | [4] 1.75% | [5] -60% | [6] 16.8%

Clc1ccc(C(Cl)(Cl)Cl)c(Cl)c1
inactive: [1] 9% | [2] 6.35% | [4] -15.8% | [5] 17.9% | [6] 20.4%

CCC(C)c1ccc(O)cc1 (configuration not stated)
inactive: [1] 3.5% | [2] -2.9% | [4] -16.1% | [5] -5% | [6] -4.65%

COC(=O)C1C(=O)NC2(C)CC1c1ccccc1O2 (configuration not stated)
inactive: [1] -28% | [2] -11.7% | [4] 8% | [5] -12.5% | [6] -1.45%

CC(CCC#N)([N+](=O)[O-])[N+](=O)[O-]
inactive: [1] 17.1% | [2] 12.8% | [4] 0.5% | [5] 10.3% | [6] 12.9%

O=C([CH-]C(=O)c1ccccc1)c1ccccc1.O=C([CH-]C(=O)c1ccccc1)c1ccccc1.[OH-].[OH-].[Ti+4]
inactive: [1] 6.25% | [2] -9.65% | [3] -6.85% | [5] 36.9% | [6] 8.7%

CC(SC(C)C(=O)N/N=C/c1ccc(N(CCCl)CCCl)cc1)C(=O)N/N=C\c1ccc(N(CCCl)CCCl)cc1 (configuration not stated)
inactive: [1] -0.45% | [2] -0.55% | [4] -10.7% | [5] 5.05% | [6] 26.1%

Cc1ccc2[nH]c(=S)n(-c3cccc(C(F)(F)F)c3)c(=O)c2c1
inactive: [1] 17.8% | [2] 6.35% | [4] 20.7% | [5] 22.6% | [6] 16.5%

CC(C)c1ccc(CCN)cc1
inactive: [1] 6.25% | [2] 3.5% | [4] -0.2% | [5] 5.65% | [6] -6.1%

C=CCn1nnc(N)n1
inactive: [1] -11.8% | [2] 7.15% | [4] 19.5% | [5] 8.35% | [6] -2.25%

O=C(O)c1ccccc1Cl
inactive: [1] -8% | [2] -11.5% | [4] 30.9% | [5] 5.2% | [6] 16.4%

NC(=O)CI
inactive: [1] 30.8% | [2] 27.1% | [4] 13.8% | [5] 18.5% | [6] 17.1%

Oc1c(Cl)cccc1Cl
inactive: [1] -22.4% | [2] -51.9% | [4] -1.6% | [5] -55.1% | [6] 3.4%

O=C1NC(=S)NC(=O)C1=Cc1ccncc1
inactive: [1] -19% | [2] -46.9% | [4] 9.55% | [5] -26.9% | [6] -10.3%

O=C(CC(=O)c1ccccc1)c1ccccc1.O=C(CC(=O)c1ccccc1)c1ccccc1.[Pd]
inactive: [1] 20.5% | [2] 4.9% | [3] 6.7% | [5] 6.05% | [6] 19.8%

N#CC(C#N)=Cc1ccccc1O
inactive: [1] -8.35% | [2] -2.35% | [4] -5.95% | [5] -19.8% | [6] -9.7%

N#CS.N=C=S.N=C=S.[Co+3].[NH-]CC[NH-].[NH-]CC[NH-]
inactive: [1] 10.5% | [2] 10.2% | [4] 3.5% | [5] 27.9% | [6] 10.7%

NC1CCCC[C@H]1N.N[C@@H]1CCCC[C@@H]1N.O=C(P(=O)([O-])[O-])P(=O)([O-])[O-].[Pt+4].[Pt+4]
inactive: [1] 20.2% | [2] 3.85% | [4] 2.7% | [5] -6.6% | [6] 10.3%
